The values that follow come from the supplement of paper PMC7156485.

Molecules are shown by their SMILES.

Holding throughout (conditions): concentration: 10 µM; 24 h
The test system of test [1] is HCC1569. Nature of the test: cell number relative to DMSO (% of DMSO); higher = more cells (less growth inhibition / toxicity). The gist of the method:
(§1)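 Cell number or H1.0 nuclear intensity appears as percent of the plate control, based on the median of replicates. Measurements came from HCC1569 and TDF cells exposed in triplicate to compounds at 10 µM for 24 h at 37 °C, then imaged in six fields per well at ×10. Positional effects were smoothed out of HCC1569 values.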

Test [2] relates to TDF. The test is described as above. The procedure, abridged:
as §1

The test system of test [3] is TDF. Nature of the test: H1.0 immunofluorescence intensity relative to DMSO (% of DMSO); higher = stronger H1.0 induction, active = 120 or more. The procedure, abridged: as §1
Test [4] deals with HCC1569. Description: H1.0 immunofluorescence intensity relative to DMSO (% of DMSO); higher = stronger H1.0 induction, active = 140 or more. The procedure, abridged: as §1
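Wherever H1.0 immunofluorescence intensity relative to DMSO is given: TDF is a line of transformed human dermal fibroblasts of mesenchymal origin.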
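Wherever cell number relative to DMSO is given: TDF denotes transformed human dermal fibroblasts of mesenchymal origin.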

Take `COc1ccc(CN(CCN(C)C)c2ccccn2)cc1.O=C(O)C=CC(=O)O` [Mepyramine maleate]: the cell number was found to be 106 in the test with HCC1569 [1] and 94.8 with TDF [2]. The H1.0 immunofluorescence intensity with TDF [3] is 92.3 (inactive); in the test on HCC1569 [4], 100 (inactive).
Taken in the same sequence, the figures for `CCC(=O)c1ccc2c(c1)N(CCCN(C)C)c1ccccc1S2.Cl` [Propionylpromazine hydrochloride] were 97.4, 97.1, 104 (inactive) and 117 (inactive).
For the compound `Cc1cccc(C#Cc2ccccc2)n1.Cl` [6-Methyl-2-(phenylethynyl)pyridine hydrochloride], the cell number in the test on HCC1569 [1] stood at 99.9; in the test with TDF [2], 105. Further, the values for the H1.0 immunofluorescence intensity in the test on TDF [3] and with HCC1569 [4] were 91.5 (inactive) and 96.7 (inactive), respectively.
Consider `CN1C(CC(=O)c2ccccc2)CCCC1CC(O)c1ccccc1.Cl` (stereo not drawn) [alpha-Lobeline hydrochloride], for which the cell number with HCC1569 [1] worked out at 99.3; in the test with TDF [2], 108. The figures for the H1.0 immunofluorescence intensity in the test with TDF [3] and in the test with HCC1569 [4] were 93.7 (inactive) and 103 (inactive), respectively.
With `CN(C)c1ccnc2sc3c(=O)n(N4CCCCCC4)cnc3c12`, the cell number in the test on HCC1569 [1] turned out to be 109; in the test with TDF [2], 103. Moreover, the H1.0 immunofluorescence intensity was 91 (inactive) with TDF [3] and 89.5 (inactive) in the test on HCC1569 [4].
Taken in the same sequence, the figures for `CCCCCCC=CCCCCCCCC(=O)O` [9(Z)-Hexadecenoic acid] were 98.8, 104, 97.9 (inactive) and 101 (inactive).
In the case of `Br.Oc1ccc(C2CNCCc3c2cc(O)c(O)c3Cl)cc1` (configuration not stated) [Fenoldopam bromide], the cell number was 103 in the test on HCC1569 [1] and 100 in the test with TDF [2]. For the same compound, the H1.0 immunofluorescence intensity with TDF [3] was 86.4 (inactive); with HCC1569 [4], 99.2 (inactive).
For the compound `CC1(C)CNc2cc(NC(=O)c3cccnc3NCc3ccncc3)ccc21` [Motesanib], the results for the cell number with HCC1569 [1] and in the test on TDF [2] were 90 and 91.4, respectively. In addition, the H1.0 immunofluorescence intensity is 107 (inactive) in the test with TDF [3] and 106 (inactive) in the test on HCC1569 [4].
